Data from PubChem BioAssay AID1159580 (chemical genetic matrix, 2015).
Where “and” joins values, the source holds several entries; their conditions need not be identical. Equal entries are not always repeated. About 2,000 (36%) of roughly 5,500 compounds were called active. Not shown: some 18% with an inconclusive outcome. Rule as the data show it: active = normalized growth mostly below about 0.91 (no sharp cut-off); inconclusive = no clear call, values can overlap the other calls; inactive = mostly above about 0.92. The list shows a part of the results.

Test: chemical genetic growth profiling, strain panel (AID 1159580);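 also: tested at 20 µM; growth read once vehicle control cultures reached saturation at 30 °C; 1 = growth at the plate median or of vehicle wells; lower values mean less growth of the strain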
Details: S. cerevisiae deletion strains, growth OD

Measured: normalized growth

COc1cc2cc[n+]3cc4c(OC)c(OC)ccc4cc3c2cc1OC
inactive: locus YAL013W, strain DEP1, active compounds read low 0.996 | locus YAL021C, strain ccr4, active compounds read low 0.99 | locus YAL026C, strain drs2, active compounds read low 0.97 | locus YAL030W, strain snc1, active compounds read low 0.965 | locus YBL061C, strain skt5, active compounds read low 0.971 | locus YBR009C, strain hhf1, active compounds read low 0.984 | locus YBR021W, strain FUR4, active compounds read low 1.03 | locus YBR023C, strain chs3, active compounds read low 0.977 | locus YBR171W, strain sec66, active compounds read low 0.975 | locus YBR229C, strain ROT2, active compounds read low 0.99 | locus YBR231C, strain swc5, active compounds read low 0.983 | locus YBR279W, strain paf1, active compounds read low 0.982 | locus YCL011C, strain gbp2, active compounds read low 0.963 | locus YCL016C, strain dcc1, active compounds read low 0.976 | locus YCL029C, strain bik1, active compounds read low 0.983 | locus YCL061C, strain MRC1, active compounds read low 0.987 | locus YCL069W, strain vba3, active compounds read low 0.981 | locus YCR088W, strain abp1, active compounds read low 0.982 | locus YDL005C, strain med2, active compounds read low 0.957 | locus YDL035C, strain GPR1, active compounds read low 0.975 | locus YDL040C, strain nat1, active compounds read low 0.985 | locus YDL074C, strain BRE1, active compounds read low 0.977 | locus YDL101C, strain DUN1, active compounds read low 0.98 | locus YDL134C, strain PPH21, active compounds read low 0.985 | locus YDL192W, strain arf1, active compounds read low 0.986 | locus YDR001C, strain nth1, active compounds read low 0.964 | locus YDR069C, strain doa4, active compounds read low 0.981 | locus YDR101C, strain arx1, active compounds read low 0.978 | locus YDR137W, strain rgp1, active compounds read low 0.977 | locus YDR150W, strain NUM1, active compounds read low 0.954 | locus YDR159W, strain sac3, active compounds read low 0.982 | locus YDR162C, strain NBP2, active compounds read low 0.99 | locus YDR195W, strain ref2 0.949 | locus YDR297W, strain sur2, active compounds read low 0.979 | locus YDR318W, strain mcm21, active compounds read low 0.969 | locus YDR334W, strain swr1, active compounds read low 0.944 | locus YDR335W, strain msn5, active compounds read low 0.98 | locus YDR388W, active compounds read low 0.989 | locus YDR392W, strain spt3, active compounds read low 0.927 | locus YDR502C, strain sam2, active compounds read low 0.98 | locus YEL003W, strain gim4, active compounds read low 0.974 | locus YEL037C, strain rad23, active compounds read low 0.967 | locus YEL061C, strain CIN8 (second series), active compounds read low 0.976 | locus YEL061C, strain CIN8, active compounds read low 0.996 | locus YER015W, strain faa2, active compounds read low 0.971 | locus YER016W, strain bim1, active compounds read low 0.974 | locus YER110C, active compounds read low 0.962 | locus YER111C, strain swi4, active compounds read low 0.972 | locus YER155C, strain BEM2 (second series), active compounds read low 0.976 | locus YER155C, strain BEM2, active compounds read low 1.01 | locus YER167W, strain BCK2, active compounds read low 0.978 | locus YFR010W, strain ubp6, active compounds read low 0.952 | locus YGL078C, strain dbp3, active compounds read low 0.979 | locus YGL086W, strain mad1, active compounds read low 0.975 | locus YGL167C, strain pmr1, active compounds read low 0.973 | locus YGL173C, strain kem1, active compounds read low 0.954 | locus YGL227W, strain vid30, active compounds read low 0.973 | locus YGL240W, strain doc1, active compounds read low 0.987 | locus YGL248W, strain PDE1, active compounds read low 0.99 | locus YGL253W, strain hxk2, active compounds read low 0.974 | locus YGR078C, strain PAC10, active compounds read low 0.986 | locus YGR135W, strain pre9, active compounds read low 1 | locus YGR229C, strain SMI1, active compounds read low 1.01 | locus YGR252W, strain gcn5, active compounds read low 0.93 | locus YHR013C, strain ard1, active compounds read low 0.945 | locus YHR027C, strain rpn1, active compounds read low 0.967 | locus YHR030C, strain SLT2, active compounds read low 0.982 and 1.02 | locus YHR079C, strain IRE1 (second series), active compounds read low 0.977 | locus YHR079C, strain IRE1, active compounds read low 1.04 | locus YHR094C, strain hxt1, active compounds read low 0.969 | locus YHR129C, strain ARP1, active compounds read low 0.945 | locus YHR142W, strain chs7, active compounds read low 0.932 | locus YHR200W, strain rpn10, active compounds read low 0.965 | locus YIL066C, strain RNR3, active compounds read low 0.974 | locus YIL073C, strain SPO22, active compounds read low 0.875 | locus YIL125W, strain kgd1, active compounds read low 0.965 | locus YIR030C, strain dcg1, active compounds read low 0.98 | locus YJL092W, strain hpr5, active compounds read low 0.978 | locus YJL095W, strain BCK1 (second series), active compounds read low 0.993 | locus YJL095W, strain BCK1, active compounds read low 0.994 and 0.984 | locus YJL115W, strain asf1, active compounds read low 0.936 | locus YJL129C, strain trk1, active compounds read low 0.94 | locus YJL134W, strain LCB3, active compounds read low 0.973 | locus YJL154C, strain vps35, active compounds read low 0.967 | locus YJL164C, strain tpk1, active compounds read low 1 | locus YJL166W, strain qcr8, active compounds read low 0.984 | locus YJL168C, strain set2, active compounds read low 0.98 | locus YJL187C, strain SWE1 (second series), active compounds read low 0.976 | locus YJL187C, strain SWE1, active compounds read low 0.988 | locus YJR043C, strain POL32, active compounds read low 0.96 | locus YJR066W, strain TOR1, active compounds read low 0.976
